Screening data from PubChem.
Most compounds without a hit are left out; they make up all but 1.2% or so of the library.
RGS8-Gao: regulators of human RGS8-Galphao interaction | multiplexed bead flow cytometry, RGS8-Galphao binding; actives lie on both sides | P09471 | response (percent of control binding), % at 10 µM | actives 0.34% (n = 220,000); in the data active = response below about 60% or above about 140%; inactive = in between;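 also: Galphao activated as the GDP aluminium fluoride complex binding bead-coupled RGS8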
Target sequence (P09471 whole entry, looked up): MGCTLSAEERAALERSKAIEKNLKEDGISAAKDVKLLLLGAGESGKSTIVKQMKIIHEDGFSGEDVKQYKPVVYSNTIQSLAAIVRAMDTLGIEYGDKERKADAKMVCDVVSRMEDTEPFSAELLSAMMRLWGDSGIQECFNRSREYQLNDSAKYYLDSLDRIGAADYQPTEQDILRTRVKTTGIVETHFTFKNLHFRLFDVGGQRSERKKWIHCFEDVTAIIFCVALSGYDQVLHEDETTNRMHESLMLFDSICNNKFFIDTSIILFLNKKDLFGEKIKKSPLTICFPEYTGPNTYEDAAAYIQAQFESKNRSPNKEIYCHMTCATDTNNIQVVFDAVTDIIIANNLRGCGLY
GSH bead fluor: compound fluoresces at 488/530 nm on GSH beads | GSH beads flow cytometry, compound fluorescence 488/530 nm; hits give high values | actives 0.25% (n = 190,000) | AID 1776 | fluorescence (KMESF) at 10 µM; in the data active = fluorescence above about 89;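 also: glutathione beads carrying GST-tagged Bcl family fusion proteins plus one bare bead set; values are compound well signal with DMSO vehicle wells as background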
RGS16-Gao: RGS16-Galphao interaction regulator (human); bead-based flow cytometry RGS16-Galphao binding, fluorescence; actives lie on both sides; binding response (% of control), % at 10 µM; actives 0.38% (n = 220,000);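 also: Galphao activated by GDP with aluminum fluoride before binding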
Target sequence (O15492 whole entry, looked up): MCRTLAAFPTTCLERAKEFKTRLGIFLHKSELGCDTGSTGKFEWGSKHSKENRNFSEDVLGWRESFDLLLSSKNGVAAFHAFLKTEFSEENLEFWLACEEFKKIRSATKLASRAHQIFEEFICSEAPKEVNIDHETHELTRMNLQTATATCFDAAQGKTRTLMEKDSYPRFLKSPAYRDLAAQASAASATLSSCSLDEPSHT
Target sequence (P09471 whole entry, looked up): as the sequence (P09471 whole entry, looked up) above
RGS4-Gao reg: modulates binding of RGS4 to human Galphao | Multiplexed bead flow cytometry; actives lie on both sides | binding response (% of control), % at 10 µM | actives 0.33% (n = 220,000); in the data active = binding response below about 49% or above about 150%; inactive = in between;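 also: fluorescent Galphao activated with aluminum fluoride binding bead-coupled RGS4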
RGS7-Gao: human RGS7-Galphao interaction regulation. P09471. Multiplexed bead flow cytometry, RGS7-Galphao binding; actives lie on both sides. binding response (% of control), % at 10 µM. actives 0.35% (n = 220,000). AID 1439; in the data active = binding response below about 49% or above about 150%; inconclusive = no clear call, values can overlap the other calls; inactive = in between;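 also: fluorescent Galphao held in activated GDP-AlF4 state binding bead-coupled RGS7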
Avidin fluor: compound fluoresces at 488/530 nm on avidin beads; compound fluorescence 488/530 nm, flow cytometry; hits give high values; fluorescence (KMESF) at 10 µM; actives 0.38% (n = 220,000); in the data active = fluorescence above about 47
RGS4-Gao HTS: modulates binding between human RGS4 and Galphao | AID 1504 | RGS4–Galpha-o binding response, % at 10 µM | shares compounds with RGS16-Gao | actives 99% (n = 1,600) | multiplexed bead flow cytometry, RGS–Galpha-o binding;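 also: fluorescently labeled Galpha-o bound to GDP with aluminium fluoride binding biotinylated RGS beads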
Biotin-avidin: counter-screen: compounds disrupting biotin binding to avidin beads; streptavidin beads, fluorescein-biotin binding, flow cytometry; 1,700 tested, under 10 active; inhibition, % at 10 µM; shares compounds with RGS16-Gao; AID 1783;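 active = inhibition above 50%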;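 also: median green fluorescence of gated singlet beads compared with DMSO control wells; 0% = DMSO wells and 100% = complete loss of bead fluorescence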
RGS8-Gao confirm: confirmation of regulators of human RGS8-Galphao interaction. shares compounds with RGS16-Gao. bead-based flow cytometry RGS8-Galphao binding, fluorescence; actives lie on both sides. binding response (% of control), % at 10 µM. actives 3% (n = 1,700). AID 1836; in the data active = binding response below about 72% or above about 130%; inactive = in between;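 also: Galphao activated as GDP AlF4 complex before binding bead RGS8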
RGS7-Gao single: RGS7-Galphao interaction regulation, single point confirmation; response (percent of control binding), % at 10 µM; actives 7.8% (n = 1,700); bead-based flow cytometry RGS7-Galphao binding; actives lie on both sides; shares compounds with RGS16-Gao; AID 1837; in the data active = response below about 75% or above about 130%; inactive = in between;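 also: fluorescent Galphao activated with GDP and aluminum fluoride binding bead-coupled RGS7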
RGS16-Gao conf: confirmation of regulators of human RGS16-Galphao interaction; shares compounds with RGS16-Gao; bead-based flow cytometry, RGS16-Galphao binding; actives lie on both sides; response (% of control binding), % at 10 µM; actives 4% (n = 1,700); AID 1838; in the data active = response below about 74% or above about 130%; inactive = in between;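 also: Galphao activated as the GDP aluminium fluoride complex binding bead-coupled RGS16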
RGS4-Gao confirm: confirmation of regulators of human RGS4-Galphao interaction; RGS4-Galphao binding, multiplexed bead flow cytometry; actives lie on both sides; actives 4% (n = 1,700); binding response (% of control), % at 10 µM; shares compounds with RGS16-Gao; in the data active = binding response below about 74% or above about 130%; inactive = in between
RGS19-Gao conf: RGS19-Galphao interaction regulation, single point confirmation; shares compounds with RGS16-Gao; bead-based flow cytometry RGS19-Galphao binding; actives lie on both sides; response (percent of control binding), % at 10 µM; actives 5% (n = 1,700); AID 1841; in the data active = response below about 50% or above about 160%; inactive = in between;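 also: 100% = no compound control and 0% = blank background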
* hit, by the source's call; [ ] = another dose, or the depositor's remark. Unless noted, no rule for the calls is given here.

How did CCCNC(=O)c1ccc(CN2CCc3ccccc3C2)cc1 do in these assays?
RGS8-Gao: 34*; GSH bead fluor: 15; RGS16-Gao: 21*; RGS4-Gao reg: 16*; RGS7-Gao: 22*; Avidin fluor: 1; Biotin-avidin: 0; RGS8-Gao confirm: 98; RGS7-Gao single: 100; RGS16-Gao conf: 100; RGS4-Gao confirm: 98; RGS19-Gao conf: 102

Results for O=C(NCc1ccccn1)C1CCN(Cc2cnn(-c3ccccc3)c2-n2cccc2)CC1 ?
GSH bead fluor: 27; RGS4-Gao reg: 136; Biotin-avidin: 0; RGS8-Gao confirm: 96; RGS7-Gao single: 96; RGS16-Gao conf: 96; RGS4-Gao confirm: 96; RGS19-Gao conf: 95

Results for CCOCCN(C(=O)c1ccccc1Cl)c1cccc(C)c1C ?
RGS8-Gao: 102; RGS16-Gao: 153; RGS4-Gao reg: 165*[activator]; RGS7-Gao: inconclusive; Avidin fluor: 85*; Biotin-avidin: 0; RGS8-Gao confirm: 100; RGS7-Gao single: 99; RGS16-Gao conf: 99; RGS4-Gao confirm: 98; RGS19-Gao conf: 88

Results for Cc1c(/C=C(\C#N)c2nn(-c3ccccc3)c(N)c2C#N)c2ccccc2n1Cc1ccc(F)cc1 ?
RGS8-Gao: 96; GSH bead fluor: 21; RGS16-Gao: 97; RGS4-Gao reg: 102; RGS7-Gao: 100; Avidin fluor: 10

What do the screens show for `COc1ccc(C[C@H]2CN3C(=NC[C@@H]3C(C)C)N2CCNC(=O)CCC2CCCCC2)cc1`?
RGS8-Gao: 20*; GSH bead fluor: 21; RGS16-Gao: 14*; RGS4-Gao reg: 27*; RGS7-Gao: 10.0*; Avidin fluor: -1; Biotin-avidin: 0; RGS8-Gao confirm: 103; RGS7-Gao single: 136*[activator]; RGS16-Gao conf: 116; RGS4-Gao confirm: 126*[activator]; RGS19-Gao conf: 134

Results for CCC/C(O)=C1\C(=O)CC(c2ccccc2)CC1=NCCc1c(C)[nH]c2ccc(C)cc12 (stereo unspecified) ?
RGS8-Gao: 52*; GSH bead fluor: 16; RGS16-Gao: 14*; RGS4-Gao reg: 52; RGS7-Gao: 52; Avidin fluor: 2; RGS4-Gao HTS: 52*

How did NC(=O)NC(=O)COC(=O)c1ccccc1OCc1ccc(F)cc1 do in these assays?
RGS8-Gao: 55*; RGS16-Gao: 40; RGS4-Gao reg: 40*; RGS7-Gao: inconclusive; Avidin fluor: 1; Biotin-avidin: -8; RGS8-Gao confirm: 114; RGS7-Gao single: 117; RGS16-Gao conf: 112; RGS4-Gao confirm: 114; RGS19-Gao conf: 113

Results for COc1cc(C(=O)NCC(c2cccnc2)N2CCN(c3ccc(F)cc3)CC2)cc(OC)c1OC (stereo unspecified) ?
RGS8-Gao: 102.7; GSH bead fluor: 12; RGS16-Gao: 104.5; RGS4-Gao reg: 105.2; RGS7-Gao: 100.2; Avidin fluor: 12

What do the screens show for `Cc1nn(C(=O)N2CCCCC2)c(C)c1CN1C(=O)c2ccccc2C1=O`?
GSH bead fluor: 12; Biotin-avidin: 0; RGS8-Gao confirm: 102; RGS7-Gao single: 105; RGS16-Gao conf: 103; RGS4-Gao confirm: 103; RGS19-Gao conf: 66

Results for Cc1c(N2C(=O)CSC2c2ccc([N+](=O)[O-])cc2)c(=O)n(-c2ccccc2)n1C (stereo unspecified) ?
RGS8-Gao: 115; RGS16-Gao: 165; RGS4-Gao reg: 164*[activator]; RGS7-Gao: inconclusive; Avidin fluor: 43; Biotin-avidin: 1; RGS8-Gao confirm: 103; RGS7-Gao single: 102; RGS16-Gao conf: 101; RGS4-Gao confirm: 101; RGS19-Gao conf: 104

What do the screens show for `O=c1oc2c(O)c(O)cc3c(=O)oc4c(O)c(O)cc1c4c23`?
RGS8-Gao: 54*; GSH bead fluor: 11; RGS16-Gao: 80; RGS4-Gao reg: 51; RGS7-Gao: 31*; Avidin fluor: 1; RGS4-Gao HTS: 51*

What do the screens show for `O=C1C(=O)c2ccc(-c3ccccc3)cc2-c2ccccc21`?
RGS8-Gao: 134; GSH bead fluor: 38; RGS16-Gao: 259*[activator]; RGS4-Gao reg: 116; RGS7-Gao: 112; Avidin fluor: 5; RGS4-Gao HTS: 116*; Biotin-avidin: -1; RGS8-Gao confirm: 94; RGS7-Gao single: 96; RGS16-Gao conf: 92; RGS4-Gao confirm: 94; RGS19-Gao conf: 62

What do the screens show for `O=P(CCCCCCCCCP(=O)(c1ccccc1)c1ccccc1)(c1ccccc1)c1ccccc1`?
RGS8-Gao: 95; GSH bead fluor: 31; RGS16-Gao: 97; RGS4-Gao reg: 99; RGS7-Gao: 94; Avidin fluor: 8

How did CCC(CC)C(=O)NCCc1ccc(OC)cc1 do in these assays?
GSH bead fluor: 34; RGS4-Gao reg: 238*[activator]; Biotin-avidin: 2; RGS8-Gao confirm: 97; RGS7-Gao single: 97; RGS16-Gao conf: 97; RGS4-Gao confirm: 98; RGS19-Gao conf: 99

What do the screens show for `COc1ccccc1-n1cnnc1SCC(=O)c1ccc[nH]1`?
RGS8-Gao: 10.0*; GSH bead fluor: 29; RGS16-Gao: -34*; RGS4-Gao reg: -30*; RGS7-Gao: -11*; Avidin fluor: -4; Biotin-avidin: 0; RGS8-Gao confirm: 96; RGS7-Gao single: 96; RGS16-Gao conf: 97; RGS4-Gao confirm: 99; RGS19-Gao conf: 85
